Screening data: PubChem, National Center for Advancing Translational Sciences (NCATS)
In the library only some 21% were active in any assay of this set; here they are far more common.
NS1 inh: blocks influenza NS1 protein function; Potency, µM (highest dose often 46.1 µM), inactives show top-dose activity, positive = more growth; actives 0.4% (n = 270,000); AID 2326; calls by dose curve; note: potency is the fitted concentration of half-maximal effect; actives are rising curves; nearly all actives have a fitted effect of over 50% in size
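In this qHTS, NS1 from influenza A is expressed in budding yeast, where it slows growth. Cells are switched from glucose to 2% galactose medium (pH 6.0, -URA), treated with compound, and growth recovery is read at OD600.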
Pf growth 48h: P. falciparum growth inhibition at 48 hours (one generation) | P. falciparum luciferase growth in erythrocytes, 48 h | Potency, µM (series often up to 28.7 µM), without a hit: at the highest dose activity change, negative = inhibition, most hits filed as inhibitors | actives 5.9% (n = 310,000); note: potency is the fitted concentration of half-maximal effect; % is set by controls: 0 for no effect and ±100 for the full control effect
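Luminescence readout; reporter = integrated firefly luciferase in P. falciparum. RBC culture at 2% hematocrit, 0.1% parasitemia final, 37 C/5% CO2; decreased signal taken as growth inhibition.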
Pf growth 96h: P. falciparum growth inhibition at 96 hours | AID 504834 | P. falciparum luciferase reporter growth, 96 h | actives 6.9% (n = 320,000) | Potency, µM (top dose mostly 28.7 µM), inactives show top-dose activity change, negative = inhibition, actives largely listed as inhibitors; note: potency is the fitted concentration of half-maximal effect; % is set by controls: 0 for no effect and ±100 for the full control effect
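Parasite growth measured via integrated firefly luciferase reporter in P. falciparum. Infected erythrocytes at 2% hematocrit, 0.05% parasitemia final were treated 96 hours at 37 C under 5% CO2, and luminescence was read.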
Cycloheximide cs: counter-screen for Shiga toxin inhibitors: cycloheximide protein synthesis inhibition; cell reporter, cycloheximide protein synthesis inhibition counterscreen; max response, %; actives 12% (n = 300,000); AID 2314; in the data active = max response mostly above about 13%, no sharp cut-off; inactive = mostly below about 14%; note: read at 38.3 µM for the half of the compounds with a filed dose; 0% is about no effect
Sm TGR block: inhibitors of Schistosoma mansoni thioredoxin glutathione reductase. Potency, µM (top dose mostly 114 µM), inactives show at the highest dose activity change, negative = inhibition, hits mostly inhibitors. actives 3% (n = 360,000). purified TGR, DTNB reduction, TNB absorbance 405 nm. Q962Y6; note: potency is the fitted concentration of half-maximal effect; % is set by controls: 0 for no effect and ±100 for the full control effect; nearly all actives have a fitted effect of over 60% in size
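TGR 20 nM + NADPH 100 uM (dispensed conc.), cpd preinc 15 min RT; start with NADPH (500 uM addition) then DTNB (15 mM addition). Kinetic TNB absorbance, 405 nm filter. Four-parameter Hill fit across titration.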
Shiga toxin inh: blocks Shiga toxin action in Vero cells | actives 9.2% (n = 290,000) | Vero cells, Shiga toxin protein synthesis inhibition reporter | inhibition, % at 38.7 µM; in the data active = inhibition mostly above about 28%, no sharp cut-off; inactive = mostly below about 43%; note: 0% is about no effect
* marks the source's active call; other numbers are inactive results; ? = inconclusive; . = no result shown; + = active, no number; [ ] = dose if it differs, or a comment. Unless noted, calls come from the whole dose curve; as a rule, active = well fitted curve in the direction sought with a large enough effect; inconclusive = small, poorly fitted or top-dose-only effect, or another doubt; inactive = no such curve, though single readings can be large; an effect the other way counts as inactive or inconclusive.

SMILES	NS1 inh	Pf growth 48h	Pf growth 96h	Cycloheximide cs	Sm TGR block	Shiga toxin inh
COc1ccc(-c2csc(NC(=O)c3ccccc3NS(=O)(=O)c3ccc(C)cc3)n2)cc1	-24.5%	-4.1%	0.0%	0.8	-5.7%	-15.6
COc1ccc(C2/C=C\CN(CC(C)C)C(Cc3ccccc3)C(=O)N2Cc2ccc(F)cc2)cc1 (centres undefined)	.	.	.	98.8*	.	126.0*
CCC(CC)C(=O)NCCCCc1ccccc1	-13.3%	4.3%	0.0%	-3.4	-0.6%	5.6
O=C(Nc1ccccc1)N(O)c1ccc(Cl)cc1	-72.4%	127.1%	-2.0%	48.7*	-27.4%	98.3*
Clc1ccc(Nc2nc(NCCN3CCOCC3)nc(N3CCOCC3)n2)cc1	-6.6%	?	?	-2.5	0.4%	-1.0
NS(=O)(=O)c1ccc(CCNC(=O)CSc2nnc3ccccn23)cc1	.	-7.0%	-0.3%	-1.0	3.3%	-9.9
Cc1ccc(C(=O)Nc2cccnc2)cc1Cl	-56.2%	56.2%	10.4µM*	26.5*	2.3%	40.5*
COc1ccc2cc([C@H](C)C(=O)N(C)Cc3ccccc3N3CCCC3)ccc2c1	-28.4%	?	3.7µM*	-1.5	-8.7%	3.6
COc1ccc(CNC(=O)C2CCN(S(=O)(=O)c3ccc4c(c3)NC(=O)C(C)S4)CC2)cc1 (centres undefined)	2.1%	?	?	-1.9	0.4%	17.8
OC1(c2cccc(C(F)(F)F)c2)CCN(c2ncnc3c2[nH]c2ccc(F)cc23)CC1	-182.8%	0.0%	21.5%	5.0	7.6%	15.0
COc1cc2c(cc1OC)-c1c(OC)c(OC)cc3c1C(C2)N(C)CC3 (centres undefined)	0.6%	4.15µM*	126.4%	-6.0	?	-22.3
Cc1nnc2ccc(-c3ccc(NS(=O)(=O)c4ccc(F)cc4F)cc3)nn12	.	?	?	.	-1.9%	.
COc1ccc(-c2csc3nc(-c4ccccc4)oc(=O)c23)cc1OC	-2.2%	22.7%	?	8.2	7.0%[57.1 µM]	3.0
CCCc1nc(SCc2ccc(OCC)cc2)n[nH]1	-0.8%	-17.9%	-15.8%	4.8	-1.6%	68.6
CN(CC(=O)Nc1ccccc1Cl)C(=O)c1cccc(S(=O)(=O)N2CCN(Cc3ccccc3)CC2)c1	.	?	-11.7%	.	8.0%	.
CCOC(=O)C(=CNc1ccc(-c2ccco2)c(Cl)c1)C(=O)OCC	10.6%	?	?	-2.5	14.1µM*	-7.6
CCN(CC)c1nc(N2CCOCC2)c(C#N)c2c1CN(C)CC2	-4.2%	?	10.4µM*	-5.5	2.9%	-20.7
CCn1cc(CN2CCc3c([nH]c4ccccc34)C2c2cccc(O)c2)c(C)n1 (centres undefined)	-5.7%	-17.0%	-1.3%	-1.3	-10.1%	-1.7
Cc1csc2nc(COC(=O)c3ccc(NC(=O)c4ccccc4Br)cc3)cc(=O)n12	.	.	.	.	-5.1%	.
CCOC(=O)c1cccc(NC(=O)c2cc(C)nn2-c2ccccc2)c1	-4.6%	0.1%[0.00184 µM]	4.0%	-1.1	-8.1%	-4.5
Cn1cccc1CC(=O)N/N=C/c1ccc(C(C)(C)C)cc1	-0.6%	-5.7%	-5.7%	22.3*	?	54.2*
CCOc1cc(N2CCOCC2)c(OCC)cc1NC(C)C(=O)N1CCC(C)CC1 (centres undefined)	-2.2%	10.4µM*	?	-2.4	-13.9%	-7.3
O=C(CN1CCC(NC(=O)Cc2ccccc2)CC1)Nc1cccc2ccccc12	-6.6%	?	8.28µM*	-4.2	1.8%	-18.9
CCCc1cc(=O)[nH]c(SCC(=O)Nc2sccc2C#N)n1	.	12.8%	2.0%	.	-14.3%	.
Cc1ccc(CN2C(=O)CCC2C(=O)NCCc2ccccc2)cc1 (centres undefined)	1.5%	-0.7%[0.00184 µM]	3.4%	-1.7	-18.6%	-10.4
SMILES	NS1 inh	Pf growth 48h	Pf growth 96h	Cycloheximide cs	Sm TGR block	Shiga toxin inh
Cc1ccnc(NC(c2ccccn2)c2c(C)[nH]c3ccccc23)c1 (centres undefined)	0.5%	-12.2%	18.1%	7.4	0.282µM*	17.7
Cc1cc(NC(=O)COC(=O)C2CC2)ccc1Br	.	-7.0%	-2.0%	.	-23.3%	.
COc1ccc(-c2cc(=O)oc3cc(OCc4nn[nH]n4)ccc23)cc1	-16.2%	37.2%	4.65µM*	-1.2	1.2%	-2.4
O=C(Nc1nc(-c2ccccc2)cs1)c1ccco1	-48.6%	81.5%	3.4%	88.9*	-0.1%	121.7*
Cc1ccc(CCNc2ccccc2)c[n+]1[O-]	6.3%	.	.	15.1*	15.9%[11.4 µM]	11.3
CCC(CC)c1nn2c(=O)cc(COc3ccc(NC(=O)c4cccc(Cl)c4)cc3)nc2s1	.	.	.	.	-7.8%	.
Cc1cc(C)c2c(N)c(C(=O)N3CCN(c4ncccn4)CC3)sc2n1	-2.9%	-18.4%	-6.4%	30.7*	7.8%	52.6
CCn1c(CNC(=O)c2ccc(Cl)cc2)nnc1SCC(=O)NC1=NCCS1	6.0%	4.3%	8.28µM*	-3.5	-0.1%	-8.0
Cc1ccc(-c2csc(NC(=O)Cc3ccc(F)cc3)n2)o1	.	-2.9%	-17.8%	14.6*	7.08µM*	36.9
Cc1ccc(/C=C/C(=O)OCC(=O)NCc2ccccc2)o1	.	?	28.0%	.	?	.
Cc1ccccc1NC(=O)CCS(=O)(=O)c1cccc2nonc12	4.4%	-13.2%	-4.4%	-3.8	7.1%	-6.8
Cc1nc2c(-c3ccccc3)c(C)nn2c(N)c1-c1ccccc1	-19.9%	124.8%	?	49.3*	-8.5%	28.6*
Cc1ccc(CC2C(=O)N(C)C(=O)N(C)C2=O)s1	21.0%	12.1%	47.6%	4.9	39.8µM*	9.9
CN(C)c1ccnc2sc3c(=O)n(-c4ccccc4)cnc3c12	-2.1%	12.1%	41.1%	12.0*	-9.1%	18.6
Cc1nc2cc(Cl)c(Cl)cc2nc1C	-15.5%	65.1%	.	48.3*	-15.3%	+
COc1ccc(-c2nc(C#N)c(NC(C)c3ccccc3)o2)cc1OC (centres undefined)	-32.0%	14.7µM*	?	10.1	-17.2%	28.5
CCOc1ccccc1NC(=O)CC1SC(=N)N(c2ccccc2)C1=O (centres undefined)	.	?	14.5%	1.1	-8.4%	-3.5
Cc1ccc(C(=O)Nc2ccc(N3CCOCC3)cc2)cc1	-5.2%	?	?	64.6*	-7.8%	36.2
O=C(NCCCN1CCOCC1)C1CCC(=O)N1CCc1ccccc1 (centres undefined)	-0.6%	.	-4.9%	-3.3	89.1µM*	2.6
O=C(Nc1cccc(C(F)(F)F)c1)Oc1ccc(Cl)c2cccnc12	-77.3%	2.62µM*	2.33µM*	26.9	-1.3%	20.7
Cc1cccc(C(=O)N2CCc3cc(-c4csc(NC(=O)CN5CCCC5)n4)ccc32)c1	3.4%	?	?	9.3	11.5%	8.9
O=C(N/N=C/c1ccncc1)c1cccc(NC(=O)c2ccccc2Cl)c1	6.3%	?	-26.0%	-0.8	-1.8%	-3.7
O=S(=O)(Nc1cccc(-c2ccc3nncn3n2)c1)c1cc(F)ccc1F	.	37.1%	0.0%	.	6.5%	.
O=C(Nc1ccccc1)c1ccc(=O)n(Cc2cccc(Cl)c2)c1	-4.5%	?	-2.9%	-2.1	.	-7.9
